{"source": "PubChem BioAssay (NCI)", "note": "This is part of a sample that, as a whole, favours compounds with a hit. Of some 83,000 tested, about 20% had one in any assay.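 Method: cells in 96-well plates; compound added at one concentration; 48 h incubation; percent growth measured; values under 10 scored active.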 Active and inactive are the calls of the source.", "data": [{"tested_on": "HL-60(TB) leukemia", "test": "NCI-60 one-dose screen, 48 h (100 = growth as untreated, 0 = no growth, -100 = all killed)", "conditions": "10 µM unless noted", "values": [{"smiles": "CCCCC[C@H](O)C/C=C1/C(=O)C=C[C@@H]1C/C=C\\CCCC(=O)O", "growth": "90.7% (inactive)"}, {"smiles": "CCN(CC)CCOc1ccc(C2=C(c3ccccc3)CCc3cc(OC)ccc32)cc1", "growth": "-54.4% (active)"}, {"smiles": "COCCOc1ccc(-c2nc3ccc(-c4nc5ccc(N6CCN(C)CC6)cc5[nH]4)cc3[nH]2)cc1", "growth": "3.73% (active)"}, {"smiles": "COc1cc(/C=C/c2cc(/C=C/c3ccc(O)c(OC)c3)n(-c3ccc(Cl)cc3)c(=O)n2)ccc1O", "growth": "92.6% (inactive)"}, {"smiles": "COC(=O)/C(CCC=C(C)C)=C1\\[C@@H](OC(C)=O)C[C@@]2(C)[C@H]1CC(=O)[C@H]1[C@@]3(C)CC[C@H](NCc4ccccc4)[C@@H](C)[C@@H]3CC[C@@]12C", "growth": "84.7% (inactive)"}, {"smiles": "COC(=O)c1ccc(-n2cc(CCCOS(=O)(=O)c3ccc(F)cc3)nn2)cc1", "growth": "99.6% (inactive)"}, {"smiles": "CC(=O)/C=C/c1cc2cc(Cl)ccc2[nH]c1=O", "growth": "54.5% (inactive)"}, {"smiles": "Cc1nc(N=C(N)N)nc2ccc3ccccc3c12", "growth": "22.6% (inactive)"}, {"smiles": "C=C1C[C@@]2(C)C(CC[C@]3(C)C2CC=C2C4CC(C)(C)C[C@@H](OC(=O)/C(C)=C\\C)[C@]4(C(=O)O)CC[C@]23C)C(C)(C)C1=O", "note": "(stereo not given in full)", "growth": "-32.4% (active)"}, {"smiles": "O=C1NC(=O)C(Cn2cnc3ccccc32)N1", "note": "(stereo not given)", "growth": "95.8% (inactive)"}, {"smiles": "CC(NC(=O)C(C)Oc1ccc(Cl)cc1Cl)C(=O)O", "note": "(stereo not given)", "growth": "105% (inactive)"}, {"smiles": "Oc1ccc(CCCCCCc2ccc(O)cc2)cc1", "growth": "100% (inactive)"}, {"smiles": "COc1cc2cc(Oc3ccc(NC(=O)Nc4ccccc4)cc3)c(C)nc2cc1OCCN1CCCCC1", "growth": "-46.8% (active)"}, {"smiles": "O=C1c2cccc3c([N+](=O)[O-])ccc(c23)C(=O)N1CCCCl", "growth": "-25.4% [100 µM] (active)"}, {"smiles": "O=C(O)Cn1ccc2ccccc21", "growth": "104% (inactive)"}, {"smiles": "COc1ccc(/C=C(\\C#N)n2nnc3ccc(Cl)cc32)cc1", "growth": "86.6% (inactive)"}, {"smiles": "Nc1no[n+]([O-])c1-c1nnc2c(n1)-c1ccccc1C2=O", "growth": "13.1% (inactive)"}, {"smiles": "C/C(=N\\NC(=S)N1CCCCC1)c1ccccn1", "growth": "-21.6% (active)"}, {"smiles": "Cc1c(Cl)ccc2c(C(=O)Cl)cc(-c3ccccc3)nc12", "growth": "88.9% (inactive)"}, {"smiles": "COc1cc(CNC(=O)CCCC/C=C/C(C)C)ccc1O", "growth": "91.1% (inactive)"}, {"smiles": "c1ccc(-c2n(Cc3ccc4ccccc4c3)cc[n+]2Cc2ccc3ccccc3c2)cc1", "growth": "-47.6% (active)"}, {"smiles": "CC1(C)OC2[C@@H](CNC(=O)NC(=O)NC(=O)CI)O[C@@H](n3cnc4c(NC(=O)Nc5ccccc5)ncnc43)[C@H]2O1", "note": "(stereo not given in full)", "growth": "77.2% (inactive)"}, {"smiles": "Clc1ccc(/C=C/c2nc(Nc3ccc(Cl)cc3)c3ccccc3n2)cc1", "growth": "102% (inactive)"}, {"smiles": "COc1cc(OC)c(C(=O)/C=C/c2ccc(C#N)cc2)c(OC)c1", "growth": "-7.85% (active)"}, {"smiles": "C#CCSc1nnnn1-c1ccccc1", "growth": "92.7% (inactive)"}, {"smiles": "O=C1CC(c2ccsc2)c2snc(-c3ccc(Cl)cc3)c2N1", "note": "(stereo not given)", "growth": "12.9% (inactive)"}, {"smiles": "O=C(N(c1ccccc1)c1ccccc1)n1ccc2nc(Cl)nc(Cl)c21", "growth": "49.5% (inactive)"}, {"smiles": "CN1CCN(c2ccc(NC(=O)c3cncnc3Nc3ccc(OCc4cccc(F)c4)c(Cl)c3)cc2)CC1", "growth": "66.9% (inactive)"}, {"smiles": "Cc1cc(NCCN(C(C)C)C(C)C)nc(/N=C(\\N)Nc2ccc(Cl)c(C(F)(F)F)c2)n1", "growth": "-87.9% (active)"}, {"smiles": "Cc1ccc2c3c(cccc13)-c1ccccc1C2=O", "growth": "99% (inactive)"}, {"smiles": "O=CN1N=C(c2ccc(Cl)cc2)CC1c1cccc(Nc2ccnc3cc(C(F)(F)F)ccc23)c1", "note": "(stereo not given)", "growth": "31.6% (inactive)"}, {"smiles": "C=CCn1c(-c2ccc(-c3nc4ccc(C)cc4[nH]3)cc2)n[nH]c1=S", "growth": "110% (inactive)"}, {"smiles": "C#CCOc1cccc(Nc2ncnc3ccc(NC(=O)C=C)cc23)c1", "growth": "29.3% (inactive)"}, {"smiles": "COc1ccccc1/C=N\\N/C(N)=N\\N=C\\c1ccccc1OC", "growth": "-25.9% (active)"}, {"smiles": "O=C(CN1C(=O)/C(=C\\c2ccc(Cl)cc2)SC1=S)Nc1ncc(Cc2ccc(Cl)cc2)s1", "growth": "102% (inactive)"}, {"smiles": "Cc1ccc(S(=O)(=O)N/N=C2\\CC3CCC2(C)C3(C)C)cc1", "note": "(stereo not given)", "growth": "116% (inactive)"}, {"smiles": "CCOC(=O)C1=C(C)NC(SCc2nnc(-c3ccc(Cl)cc3)o2)=NC1c1ccc(Cl)cc1Cl", "note": "(stereo not given)", "growth": "-6.39% (active)"}, {"smiles": "c1ccc(-c2cc(-c3cc(-c4ccccc4)on3)no2)cc1", "growth": "64% (inactive)"}, {"smiles": "O=C1Nc2ccc(Cl)cc2/C1=N/c1nc(-c2ccc(Cl)cc2)cs1", "growth": "-32.4% (active)"}, {"smiles": "O=Nc1c(-c2c(O)[nH]c3ncccc23)[nH]c2ccccc12", "growth": "125% (inactive)"}]}]}
